# Key:
# Experiment in all cases: DAPPL (digital affinity profiling via proximity ligation, sequencing); 10 mM Tris-HCl pH 7.5, 50 mM NaCl, 1 mM DTT, 4% glycerol, room temperature, 30 min; GST-TFs on glutathione beads, 16-mer random dsDNA library, 0.1% formaldehyde crosslink after washing; high values mean tight binding
# FLI1 = target: T1, FLI1 (Homo sapiens, UniProt Q01543 1-452); settings: protein: recombinant; tags: N-terminal GST; dsDNA, one strand shown
# T1 sequence: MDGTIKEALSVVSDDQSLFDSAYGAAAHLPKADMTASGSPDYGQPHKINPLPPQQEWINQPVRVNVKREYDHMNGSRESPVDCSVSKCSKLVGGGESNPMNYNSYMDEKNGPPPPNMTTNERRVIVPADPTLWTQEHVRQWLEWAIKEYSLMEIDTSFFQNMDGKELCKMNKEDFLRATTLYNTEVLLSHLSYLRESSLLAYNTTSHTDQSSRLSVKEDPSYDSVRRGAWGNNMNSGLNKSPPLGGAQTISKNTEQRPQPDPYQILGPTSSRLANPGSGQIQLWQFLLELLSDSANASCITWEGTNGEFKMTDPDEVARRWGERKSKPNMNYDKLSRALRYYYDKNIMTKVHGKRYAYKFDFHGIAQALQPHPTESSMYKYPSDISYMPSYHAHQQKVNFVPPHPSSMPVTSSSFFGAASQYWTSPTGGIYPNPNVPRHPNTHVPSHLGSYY
# In short: (§1)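 The binding signal reported is, for every hexamer, its read frequency for a factor over its read frequency for the tag-only sample. Reads came from pools of yeast-expressed, GST-fused human transcription factors on glutathione beads, barcoded with DNA and mixed with that sample, which were incubated with 200 nmole of a random double-stranded 16-mer DNA library in Tris/NaCl/DTT/glycerol buffer at room temperature for 30 min. After washing, the pools were crosslinked with 0.1% formaldehyde, proximity-ligated with BsaI/T4 ligase for 1 h at 37 °C, PCR-amplified and sequenced on an Illumina NextSeq500.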
# ELK1 = target: T2, ELK1 (Homo sapiens, UniProt P19419 1-428); settings: protein: recombinant; tags: N-terminal GST; dsDNA, one strand shown
# T2 sequence: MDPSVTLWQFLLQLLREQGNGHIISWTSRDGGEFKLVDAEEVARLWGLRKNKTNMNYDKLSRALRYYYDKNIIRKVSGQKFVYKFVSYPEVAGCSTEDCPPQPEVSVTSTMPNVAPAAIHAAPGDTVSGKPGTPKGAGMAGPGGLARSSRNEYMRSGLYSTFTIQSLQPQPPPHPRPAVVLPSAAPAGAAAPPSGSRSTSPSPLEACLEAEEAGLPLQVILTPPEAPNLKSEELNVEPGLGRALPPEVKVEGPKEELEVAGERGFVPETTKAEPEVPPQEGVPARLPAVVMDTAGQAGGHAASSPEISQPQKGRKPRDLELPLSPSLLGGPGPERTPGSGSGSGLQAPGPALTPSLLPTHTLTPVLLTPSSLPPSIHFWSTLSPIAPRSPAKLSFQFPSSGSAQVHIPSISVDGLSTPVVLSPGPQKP
# In short: as §1
# GABPA = target: T3, GABPA (Homo sapiens, UniProt Q06546 1-454); settings: protein: recombinant; tags: N-terminal GST; dsDNA, one strand shown
# T3 sequence: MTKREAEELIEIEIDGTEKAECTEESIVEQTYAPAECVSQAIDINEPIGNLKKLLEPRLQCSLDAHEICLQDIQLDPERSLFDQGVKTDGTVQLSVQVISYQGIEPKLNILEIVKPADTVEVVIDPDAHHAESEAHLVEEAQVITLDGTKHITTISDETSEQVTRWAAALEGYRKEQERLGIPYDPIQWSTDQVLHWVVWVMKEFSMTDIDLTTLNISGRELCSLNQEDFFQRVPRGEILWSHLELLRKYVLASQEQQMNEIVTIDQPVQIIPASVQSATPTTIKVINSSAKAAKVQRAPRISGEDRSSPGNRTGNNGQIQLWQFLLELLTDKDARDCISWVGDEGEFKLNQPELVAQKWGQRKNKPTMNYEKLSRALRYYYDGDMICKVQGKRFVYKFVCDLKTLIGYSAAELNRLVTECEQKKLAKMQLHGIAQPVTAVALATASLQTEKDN
# In short: as §1
# ERG = target: T4, ERG (Homo sapiens, UniProt P11308 1-479); settings: protein: recombinant; tags: N-terminal GST; dsDNA, one strand shown
# T4 sequence: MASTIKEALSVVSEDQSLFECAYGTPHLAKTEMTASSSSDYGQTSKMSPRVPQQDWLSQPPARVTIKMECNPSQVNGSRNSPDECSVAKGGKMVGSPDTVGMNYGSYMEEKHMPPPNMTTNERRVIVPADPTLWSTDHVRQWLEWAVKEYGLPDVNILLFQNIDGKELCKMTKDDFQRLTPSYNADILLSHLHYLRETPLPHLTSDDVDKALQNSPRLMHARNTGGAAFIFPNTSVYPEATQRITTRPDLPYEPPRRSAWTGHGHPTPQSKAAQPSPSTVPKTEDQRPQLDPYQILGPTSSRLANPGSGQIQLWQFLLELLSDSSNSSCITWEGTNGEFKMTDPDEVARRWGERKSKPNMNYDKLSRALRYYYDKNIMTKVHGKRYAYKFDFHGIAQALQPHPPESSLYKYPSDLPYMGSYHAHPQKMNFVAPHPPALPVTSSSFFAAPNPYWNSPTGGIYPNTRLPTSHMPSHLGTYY
# In short: as §1
# ELF1 = ELF1 (Homo sapiens, UniProt P32519 1-619); settings: protein: recombinant; tags: N-terminal GST; dsDNA, one strand shown
# Chain of ELF1 (P32519 whole entry): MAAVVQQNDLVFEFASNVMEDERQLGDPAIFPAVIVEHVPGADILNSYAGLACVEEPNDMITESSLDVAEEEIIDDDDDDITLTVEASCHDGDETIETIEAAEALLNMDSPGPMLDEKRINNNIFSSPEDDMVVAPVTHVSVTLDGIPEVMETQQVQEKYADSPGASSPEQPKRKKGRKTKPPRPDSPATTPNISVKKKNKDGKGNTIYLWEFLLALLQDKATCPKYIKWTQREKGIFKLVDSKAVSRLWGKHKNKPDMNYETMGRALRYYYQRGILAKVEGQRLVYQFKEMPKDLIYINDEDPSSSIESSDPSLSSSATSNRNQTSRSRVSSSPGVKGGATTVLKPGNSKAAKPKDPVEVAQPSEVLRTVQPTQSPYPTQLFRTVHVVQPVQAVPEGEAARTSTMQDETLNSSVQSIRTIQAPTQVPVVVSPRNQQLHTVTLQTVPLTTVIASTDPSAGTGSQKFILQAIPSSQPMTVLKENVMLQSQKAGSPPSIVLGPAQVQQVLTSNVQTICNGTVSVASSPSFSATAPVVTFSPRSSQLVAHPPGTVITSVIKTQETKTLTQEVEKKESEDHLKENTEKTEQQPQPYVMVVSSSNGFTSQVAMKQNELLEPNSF
# In short: as §1
# EHF = target: T5, EHF (Homo sapiens, UniProt Q9NZC4 1-300); settings: protein: recombinant; tags: N-terminal GST; dsDNA, one strand shown
# T5 sequence: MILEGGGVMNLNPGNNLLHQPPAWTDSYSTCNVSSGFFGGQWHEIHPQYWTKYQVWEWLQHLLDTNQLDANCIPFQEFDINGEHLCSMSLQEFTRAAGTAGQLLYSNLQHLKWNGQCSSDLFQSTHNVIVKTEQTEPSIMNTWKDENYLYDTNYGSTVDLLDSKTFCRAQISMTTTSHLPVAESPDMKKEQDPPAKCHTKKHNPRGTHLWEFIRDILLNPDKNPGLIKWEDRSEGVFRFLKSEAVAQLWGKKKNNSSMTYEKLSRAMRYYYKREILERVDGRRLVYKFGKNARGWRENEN
# In short: as §1
# SPI1 = SPI1 (Homo sapiens, UniProt P17947 1-270); settings: protein: recombinant; tags: N-terminal GST; dsDNA, one strand shown
# In short: as §1
# SPIB = SPIB (Homo sapiens, UniProt Q01892 1-262); settings: protein: recombinant; tags: N-terminal GST; dsDNA, one strand shown
# Chain of SPIB (Q01892 whole entry): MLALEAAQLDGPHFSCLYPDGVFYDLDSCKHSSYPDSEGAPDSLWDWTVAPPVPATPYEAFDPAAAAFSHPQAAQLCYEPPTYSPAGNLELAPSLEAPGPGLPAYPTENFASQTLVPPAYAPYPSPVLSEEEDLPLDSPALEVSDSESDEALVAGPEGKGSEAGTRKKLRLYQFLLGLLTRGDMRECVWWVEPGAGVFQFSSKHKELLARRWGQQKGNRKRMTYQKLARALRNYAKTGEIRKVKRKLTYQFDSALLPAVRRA
# In short: as §1
# ELK3 = target: T6, ELK3 (Homo sapiens, UniProt P41970 1-407); settings: protein: recombinant; tags: N-terminal GST; dsDNA, one strand shown
# T6 sequence: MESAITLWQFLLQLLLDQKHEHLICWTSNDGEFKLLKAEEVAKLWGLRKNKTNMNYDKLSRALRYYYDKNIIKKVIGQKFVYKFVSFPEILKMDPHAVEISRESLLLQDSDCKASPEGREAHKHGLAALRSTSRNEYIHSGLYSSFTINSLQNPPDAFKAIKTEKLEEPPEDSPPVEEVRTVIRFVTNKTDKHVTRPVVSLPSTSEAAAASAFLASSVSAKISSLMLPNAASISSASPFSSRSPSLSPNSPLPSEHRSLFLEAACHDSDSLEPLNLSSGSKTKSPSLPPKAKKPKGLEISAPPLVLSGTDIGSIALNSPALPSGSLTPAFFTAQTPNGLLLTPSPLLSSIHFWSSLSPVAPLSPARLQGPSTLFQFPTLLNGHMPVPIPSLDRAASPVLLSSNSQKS
# In short: as §1
# FEV = target: T7, FEV (Homo sapiens, UniProt Q99581 1-238); settings: protein: recombinant; tags: N-terminal GST; dsDNA, one strand shown
# T7 sequence: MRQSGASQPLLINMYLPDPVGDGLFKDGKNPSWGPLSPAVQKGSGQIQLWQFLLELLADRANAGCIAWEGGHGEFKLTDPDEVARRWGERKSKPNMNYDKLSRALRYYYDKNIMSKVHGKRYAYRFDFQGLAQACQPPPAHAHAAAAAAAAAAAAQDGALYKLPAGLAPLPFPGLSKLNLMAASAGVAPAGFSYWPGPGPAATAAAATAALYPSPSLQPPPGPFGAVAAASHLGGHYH
# In short: as §1
# ETV5 = ETV5 (Homo sapiens, UniProt P41161 1-510); settings: protein: recombinant; tags: N-terminal GST; dsDNA, one strand shown
# Chain of ETV5 (P41161 whole entry): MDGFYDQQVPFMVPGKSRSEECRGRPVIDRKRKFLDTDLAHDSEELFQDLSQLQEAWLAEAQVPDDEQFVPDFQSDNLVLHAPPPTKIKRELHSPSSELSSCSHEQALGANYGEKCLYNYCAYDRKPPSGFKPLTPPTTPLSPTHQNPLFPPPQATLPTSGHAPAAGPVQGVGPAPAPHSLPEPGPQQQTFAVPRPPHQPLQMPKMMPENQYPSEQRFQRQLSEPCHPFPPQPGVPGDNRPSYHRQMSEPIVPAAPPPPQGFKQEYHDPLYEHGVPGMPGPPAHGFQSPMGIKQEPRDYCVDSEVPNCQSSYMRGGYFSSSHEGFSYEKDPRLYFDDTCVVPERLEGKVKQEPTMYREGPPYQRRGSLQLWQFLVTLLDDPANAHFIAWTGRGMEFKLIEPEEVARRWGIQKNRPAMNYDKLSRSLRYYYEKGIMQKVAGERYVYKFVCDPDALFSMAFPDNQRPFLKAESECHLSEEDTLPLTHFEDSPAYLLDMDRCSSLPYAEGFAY
# In short: as §1
# HSF1 = HSF1 (Homo sapiens, UniProt Q00613 1-529); settings: protein: recombinant; tags: N-terminal GST; chain copies: 3; dsDNA, one strand shown
# Chain of HSF1 (Q00613 whole entry): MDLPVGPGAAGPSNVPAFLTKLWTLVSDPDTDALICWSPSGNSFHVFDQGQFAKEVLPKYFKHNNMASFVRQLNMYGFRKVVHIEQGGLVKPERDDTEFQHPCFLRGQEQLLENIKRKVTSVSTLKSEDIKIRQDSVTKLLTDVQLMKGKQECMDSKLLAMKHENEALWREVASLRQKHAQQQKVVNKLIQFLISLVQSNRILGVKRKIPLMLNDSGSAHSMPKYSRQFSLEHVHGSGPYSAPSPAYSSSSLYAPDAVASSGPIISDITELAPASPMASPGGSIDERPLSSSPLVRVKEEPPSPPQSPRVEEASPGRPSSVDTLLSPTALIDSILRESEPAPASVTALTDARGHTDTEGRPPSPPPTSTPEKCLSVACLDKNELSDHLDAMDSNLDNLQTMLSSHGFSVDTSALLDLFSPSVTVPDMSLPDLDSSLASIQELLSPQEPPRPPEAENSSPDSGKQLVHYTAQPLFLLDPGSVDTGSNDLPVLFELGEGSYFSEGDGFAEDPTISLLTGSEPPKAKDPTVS
# In short: as §1
# SPIC = target: T8, SPIC (Homo sapiens, UniProt Q8N5J4 1-248); settings: protein: recombinant; tags: N-terminal GST; dsDNA, one strand shown
# T8 sequence: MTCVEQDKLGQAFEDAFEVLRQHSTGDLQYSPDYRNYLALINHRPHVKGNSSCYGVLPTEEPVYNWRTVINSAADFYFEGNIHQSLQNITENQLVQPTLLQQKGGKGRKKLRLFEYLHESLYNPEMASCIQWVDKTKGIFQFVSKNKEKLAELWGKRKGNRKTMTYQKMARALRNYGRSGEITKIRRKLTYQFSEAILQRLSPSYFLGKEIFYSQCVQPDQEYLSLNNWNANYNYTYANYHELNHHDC
# In short: as §1
# ELF4 = ELF4 (Homo sapiens, UniProt Q99607 1-663); settings: protein: recombinant; tags: N-terminal GST; dsDNA, one strand shown
# Chain of ELF4 (Q99607 whole entry): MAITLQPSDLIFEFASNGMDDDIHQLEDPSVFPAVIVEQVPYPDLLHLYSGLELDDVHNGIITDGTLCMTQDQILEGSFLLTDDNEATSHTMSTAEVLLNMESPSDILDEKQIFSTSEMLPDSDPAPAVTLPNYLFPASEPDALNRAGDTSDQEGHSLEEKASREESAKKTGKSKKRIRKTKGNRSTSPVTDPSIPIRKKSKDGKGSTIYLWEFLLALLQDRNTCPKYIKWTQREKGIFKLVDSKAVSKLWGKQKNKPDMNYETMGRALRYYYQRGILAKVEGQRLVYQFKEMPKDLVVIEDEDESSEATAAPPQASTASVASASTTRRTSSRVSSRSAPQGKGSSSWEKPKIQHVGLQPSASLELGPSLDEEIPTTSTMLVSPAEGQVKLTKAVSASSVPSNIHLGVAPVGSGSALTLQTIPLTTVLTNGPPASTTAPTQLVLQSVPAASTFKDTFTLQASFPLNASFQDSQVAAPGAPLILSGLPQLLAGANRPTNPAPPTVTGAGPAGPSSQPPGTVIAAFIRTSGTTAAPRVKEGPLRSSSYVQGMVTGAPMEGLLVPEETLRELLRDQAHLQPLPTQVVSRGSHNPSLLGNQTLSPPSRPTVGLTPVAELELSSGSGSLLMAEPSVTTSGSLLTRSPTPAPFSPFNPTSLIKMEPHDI
# In short: as §1
# ELK4 = target: T9, ELK4 (Homo sapiens, UniProt P28324-2 1-405); settings: protein: recombinant; tags: N-terminal GST; dsDNA, one strand shown
# T9 sequence: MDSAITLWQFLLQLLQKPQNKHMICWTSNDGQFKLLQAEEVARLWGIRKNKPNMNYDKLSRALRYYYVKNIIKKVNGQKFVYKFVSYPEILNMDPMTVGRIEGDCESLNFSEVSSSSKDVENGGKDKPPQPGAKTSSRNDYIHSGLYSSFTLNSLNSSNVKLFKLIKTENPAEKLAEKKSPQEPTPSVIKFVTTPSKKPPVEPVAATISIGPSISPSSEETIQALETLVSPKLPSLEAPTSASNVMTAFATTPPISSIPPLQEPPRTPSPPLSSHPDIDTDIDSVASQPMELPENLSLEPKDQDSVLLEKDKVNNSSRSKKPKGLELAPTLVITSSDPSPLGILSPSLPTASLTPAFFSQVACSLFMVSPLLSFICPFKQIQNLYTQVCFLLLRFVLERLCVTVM
# In short: as §1
# ETV2 = target: T10, ETV2 (Homo sapiens, UniProt O00321 1-342); settings: protein: recombinant; tags: N-terminal GST; dsDNA, one strand shown
# T10 sequence: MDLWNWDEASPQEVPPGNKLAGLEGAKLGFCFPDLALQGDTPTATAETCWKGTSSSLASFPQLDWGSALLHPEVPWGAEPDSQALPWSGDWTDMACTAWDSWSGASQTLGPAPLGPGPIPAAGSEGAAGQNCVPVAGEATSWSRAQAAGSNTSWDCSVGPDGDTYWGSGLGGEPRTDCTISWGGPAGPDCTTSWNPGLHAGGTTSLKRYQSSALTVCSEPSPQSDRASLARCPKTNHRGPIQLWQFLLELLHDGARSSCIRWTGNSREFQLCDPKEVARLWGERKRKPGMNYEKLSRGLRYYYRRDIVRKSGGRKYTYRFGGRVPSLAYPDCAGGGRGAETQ
# In short: as §1
# ELF3 = target: T11, ELF3 (Homo sapiens, UniProt P78545 1-371); settings: protein: recombinant; tags: N-terminal GST; dsDNA, one strand shown
# T11 sequence: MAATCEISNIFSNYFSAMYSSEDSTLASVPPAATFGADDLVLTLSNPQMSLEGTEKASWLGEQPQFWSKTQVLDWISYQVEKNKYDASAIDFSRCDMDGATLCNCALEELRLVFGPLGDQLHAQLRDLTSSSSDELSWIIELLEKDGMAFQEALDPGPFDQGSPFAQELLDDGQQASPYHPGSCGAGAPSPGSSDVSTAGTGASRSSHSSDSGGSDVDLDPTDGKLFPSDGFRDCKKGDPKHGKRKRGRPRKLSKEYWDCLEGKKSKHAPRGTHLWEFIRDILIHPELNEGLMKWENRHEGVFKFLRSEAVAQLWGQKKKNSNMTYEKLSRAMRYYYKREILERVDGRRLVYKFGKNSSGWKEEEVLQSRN
# In short: as §1
# CRX = CRX (Homo sapiens, UniProt O43186 1-299); settings: protein: recombinant; tags: N-terminal GST; dsDNA, one strand shown
# Chain of CRX (O43186 whole entry): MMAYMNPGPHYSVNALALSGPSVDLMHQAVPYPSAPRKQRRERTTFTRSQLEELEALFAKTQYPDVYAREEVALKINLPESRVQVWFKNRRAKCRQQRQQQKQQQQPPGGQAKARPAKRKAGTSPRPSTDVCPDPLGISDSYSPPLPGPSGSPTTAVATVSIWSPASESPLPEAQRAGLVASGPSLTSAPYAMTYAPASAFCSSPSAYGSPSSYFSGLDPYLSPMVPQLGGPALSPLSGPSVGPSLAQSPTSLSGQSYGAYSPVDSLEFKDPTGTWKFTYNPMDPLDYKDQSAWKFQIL
# In short: as §1
# ETV1 = ETV1 (Homo sapiens, UniProt P50549 1-477); settings: protein: recombinant; tags: N-terminal GST; dsDNA, one strand shown
# Chain of ETV1 (P50549 whole entry): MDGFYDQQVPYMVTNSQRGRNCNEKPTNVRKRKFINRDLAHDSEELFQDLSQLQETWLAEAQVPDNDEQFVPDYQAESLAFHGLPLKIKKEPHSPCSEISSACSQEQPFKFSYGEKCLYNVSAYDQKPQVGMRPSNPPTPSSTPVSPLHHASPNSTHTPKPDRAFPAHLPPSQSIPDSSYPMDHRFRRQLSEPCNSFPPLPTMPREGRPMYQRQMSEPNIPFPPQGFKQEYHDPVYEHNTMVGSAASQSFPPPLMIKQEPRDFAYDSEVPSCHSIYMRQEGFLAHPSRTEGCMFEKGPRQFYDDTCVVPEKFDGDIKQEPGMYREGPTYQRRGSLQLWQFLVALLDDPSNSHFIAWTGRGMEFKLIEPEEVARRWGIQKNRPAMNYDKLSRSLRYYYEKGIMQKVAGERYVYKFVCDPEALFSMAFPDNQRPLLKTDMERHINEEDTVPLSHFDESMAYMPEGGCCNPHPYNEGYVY
# In short: as §1
sequence,measurement,setting,value
TCCTTG,binding signal,FLI1,"1.25 fold enrichment (6-mer frequency, TF over GST control)"
same,binding signal,ELK1,"1.31 fold enrichment (6-mer frequency, TF over GST control)"
same,binding signal,GABPA,"1.25 fold enrichment (6-mer frequency, TF over GST control)"
same,binding signal,ERG,"1.35 fold enrichment (6-mer frequency, TF over GST control)"
same,binding signal,ELF1,"1.25 fold enrichment (6-mer frequency, TF over GST control)"
same,binding signal,EHF,"1.32 fold enrichment (6-mer frequency, TF over GST control)"
same,binding signal,SPI1,"1.31 fold enrichment (6-mer frequency, TF over GST control)"
same,binding signal,SPIB,"1.41 fold enrichment (6-mer frequency, TF over GST control)"
same,binding signal,ELK3,"1.29 fold enrichment (6-mer frequency, TF over GST control)"
same,binding signal,FEV,"1.21 fold enrichment (6-mer frequency, TF over GST control)"
same,binding signal,ETV5,"1.22 fold enrichment (6-mer frequency, TF over GST control)"
same,binding signal,HSF1,"1.15 fold enrichment (6-mer frequency, TF over GST control)"
same,binding signal,SPIC,"1.23 fold enrichment (6-mer frequency, TF over GST control)"
same,binding signal,ELF4,"1.27 fold enrichment (6-mer frequency, TF over GST control)"
same,binding signal,ELK4,"1.41 fold enrichment (6-mer frequency, TF over GST control)"
same,binding signal,ETV2,"1 fold enrichment (6-mer frequency, TF over GST control)"
same,binding signal,ELF3,"1.31 fold enrichment (6-mer frequency, TF over GST control)"
same,binding signal,CRX,"1.11 fold enrichment (6-mer frequency, TF over GST control)"
same,binding signal,ETV1,"1.35 fold enrichment (6-mer frequency, TF over GST control)"

# — paper PMC7862700, “An all-to-all approach to the identification of sequence-specific readers for epigenetic DNA modifications on cytosine”
